39 sequences from the OligoGym collection can be followed below.

One experiment concerns the target INPP5F. As to the kind of experiment: pooled miR-30 sensor sort-seq; sequence = guide strand. The note with it: shRNA.
Regarding TTGCTTGGTGATCTGCAGCATC, the sensor-assay potency score (higher = more potent) was -0.92.
Take TTCACTTCTGTCCAGCCGCGGT: the sensor-assay potency score (higher = more potent) is -1.35.
As to TAGACTTAGTCGTTGATACTGG, the sensor-assay potency score (higher = more potent) is -0.136.

In a further experiment the target is INVS. Described as above. To be noted: shRNA.
TAAGACGTTATATTGCAGCTTT gave a sensor-assay potency score (higher = more potent) of 0.127.
Sequence TTTTATTCACATCTGCTCCTGC gave a sensor-assay potency score (higher = more potent) of 0.562.
On to TTCGTGAGAACAACCATAGATT, for which the sensor-assay potency score (higher = more potent) was -0.97.
Sequence TACTTGAGCATTATTTTCCAGT had a sensor-assay potency score (higher = more potent) of -0.382.
Turning to TAGAAGAGAATGTCCATCTTGG, the sensor-assay potency score (higher = more potent) stood at 0.67.
TTTAAAAACACTTTAACCGTTT displayed a sensor-assay potency score (higher = more potent) of -0.562.
TTATTTTCTATTAATATCTGGC: the sensor-assay potency score (higher = more potent) came to 0.295.
On to TTTTAAAAACACTTTAACCGTT, for which the sensor-assay potency score (higher = more potent) is -0.842.
As for TTGGTCAACTAGATCTACCCTT, the sensor-assay potency score (higher = more potent) came out at 0.547.
TTTGTTTTCTTCCTCTCGCTTT: the sensor-assay potency score (higher = more potent) was 0.0611.
Still for that read-out and setting: to AACATCAGTAGCATCTACTTGA belongs 0.641; to TTAATATCTGGCAAACATCAGC, -0.861.

Another experiment has as its target IP6K3. The description is as above. The note with it: shRNA.
In turn, ATATTTACACTTGTCCACCAGT showed a sensor-assay potency score (higher = more potent) of -0.684.
On the same count and under the same terms, to TTTTCCAGCAACAAGAACCGAT belongs -0.15.
In turn, TTCATAGAACCTCTGCTCCCGG gave a sensor-assay potency score (higher = more potent) of -0.506.
TAGATGACAAGGAGAGAGCTGG returned a sensor-assay potency score (higher = more potent) of -0.213.
The same measure, in the same setting: under TTGCAGAGAAAGTACTTCTTAT stands -0.832.
With TTTTCTTCCATAGTACTTGTCT, the sensor-assay potency score (higher = more potent) was 0.567.
The same measure, in the same setting: to TACACTTGTCCACCAGTCTTGT belongs -0.242.
TTACACTTGTCCACCAGTCTTG: the sensor-assay potency score (higher = more potent) was -0.0833.
Take TGACACTACATTTTCCAGCAAC: the sensor-assay potency score (higher = more potent) is -1.2.
The sequence TATTTGAGATCTATAGCCCAGA had a sensor-assay potency score (higher = more potent) of -0.584.
The sequence TTGTTCTCTGGGTACTCGGAGC showed a sensor-assay potency score (higher = more potent) of -1.42.
Turning to TTCTTCCATAGTACTTGTCTTT, the sensor-assay potency score (higher = more potent) is -1.16.

A further experiment deals with IPO11. The experiment is described as above. The note with it: shRNA.
The sequence TTCCACAACCTTGAGCACCTGA displayed a sensor-assay potency score (higher = more potent) of 0.832.
TTTGTAGTAGAACTCGACCCAT had a sensor-assay potency score (higher = more potent) of -0.362.
Sequence TATCTCTACACACATTATCTGT showed a sensor-assay potency score (higher = more potent) of -0.812.
In the case of TTGTTCTCCTAGCATCTCCTGC, the sensor-assay potency score (higher = more potent) is -0.927.
Consider TATACTTCTACTGCATTCCAGA, for which the sensor-assay potency score (higher = more potent) is -0.431.
Same read-out and setting: to TTGTAGTAGAACTCGACCCATA belongs -0.751; to TAAATCTTGATCTTGAAGCAAG, -0.725.
Still for that read-out and setting: to TTCTTTAATAGCATCATCTGAA belongs -0.198.
TAGCTGGGTGACAATCTCCGTA showed a sensor-assay potency score (higher = more potent) of -0.584.
TAACAGGAAACTAAGCAGCTAT registered a sensor-assay potency score (higher = more potent) of -0.294.
The same measure, in the same setting: under TTAACTTCAAAGTTGTAGCTGT stands 0.668; under TAATTCTAAACCATCTTCCAGA, -0.364.
